Assay outcomes (PubChem)
CRFBP-R2 block: CRF-BP/CRF-R2 complex antagonism; HEK293 CRF-R2/CRF-BP, CRF-induced calcium fluorescence; inhibition, % at 11.8 µM; 350,000 tested, 0.59% active; AID 588475;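 active = inhibition of the ligand-induced calcium signal above about 50% at the single tested concentration, limit read from the data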
RTF Ca sens act: cardiac RTF calcium sensitization; IANBD-labeled TnC RTF fluorescence at EC20 calcium; 0% EC20 calcium, 100% full calcium; activation, % at 7.2 µM; 340,000 tested, 0.24% active;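 active = activation above the mean over all tested compounds plus 3 SD, cut at about 30% in these data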;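 note: rise in fluorescence read as greater calcium sensitivity of cardiac thin filaments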
CRFBP-R2 agonist: CRF-BP/CRF-R2 complex agonism; activation, % at 13.2 µM; HEK293 CRF-R2/CRF-BP, calcium dye fluorescence (FLIPR); percent of saturating CRF peptide response; AID 588473; 350,000 tested, 0.46% active;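 active = activation of at least 50%, plus an integration ratio under a set limit after plate pattern correction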;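 note: plate controls were neutral control wells without compound for no effect and CRF at EC100 for full effect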
RTF Ca sens inh: cardiac RTF calcium desensitization | IANBD-labeled cardiac RTF, Ca2+ fluorescence | inhibition, % at 7.15 µM | 340,000 tested, 0.12% active | AID 493244;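 active = inhibition above the mean inhibition of all tested compounds plus 3 SD, cut at about 17% in these data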;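 note: assay run at fixed EC70 calcium of 1.6 mM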
Numbers without * were called inactive. This is a sample that favours compounds with a hit; in the whole collection about 1.3% have one here.

For O=[N+]([O-])c1ccc(C2=NN(c3ccccc3)C(c3ccco3)C2)cc1 (stereo not given) the results were CRFBP-R2 block -92, RTF Ca sens act 29, CRFBP-R2 agonist 105* and RTF Ca sens inh -50.
COc1ccc(Cc2nc3ccc(C(=O)N(C)CCn4ccnc4)cc3o2)cc1OC was read as CRFBP-R2 block 13, RTF Ca sens act -4, CRFBP-R2 agonist -5 and RTF Ca sens inh -1.
`N#C/C(=C\c1ccc(-c2ccc(C(=O)O)cc2)o1)c1nc2ccccc2[nH]1` gave CRFBP-R2 block -237, RTF Ca sens act 54*, CRFBP-R2 agonist 141* and RTF Ca sens inh -86.
For CCc1nnc(NC(=O)CCC(=O)N2CCN(Cc3cc(Cl)ccc3OC)CC2)s1 the results were CRFBP-R2 block 106*, RTF Ca sens act 4, CRFBP-R2 agonist 1 and RTF Ca sens inh 2.
Cc1nn(-c2cccc([N+](=O)[O-])c2)c(N)c1-c1ccccc1 was read as CRFBP-R2 block 57*, RTF Ca sens act 2, CRFBP-R2 agonist 0 and RTF Ca sens inh -4.
O=C(Cn1cnc2ccccc21)N1CCN(S(=O)(=O)c2ccccc2)CC1 was read as CRFBP-R2 block 0, RTF Ca sens act -7, CRFBP-R2 agonist -1 and RTF Ca sens inh 10.
Screening Cn1cc(C(=O)NC2CCCCC2)c(=O)c2cc(S(=O)(=O)N3CCOCC3)ccc21 returned CRFBP-R2 block -5, RTF Ca sens act 5, CRFBP-R2 agonist 0 and RTF Ca sens inh -4.
`Cc1ccc(-c2nc(SC(C)C(=O)N3CCOCC3)n[nH]2)cc1` (stereo not given) gave CRFBP-R2 block -17, RTF Ca sens act -4, CRFBP-R2 agonist 0 and RTF Ca sens inh 2.
`O=C(OCc1c(F)cccc1Cl)c1cc([N+](=O)[O-])ccc1N1CCOCC1` gave CRFBP-R2 block -3, RTF Ca sens act 0, CRFBP-R2 agonist -1 and RTF Ca sens inh -21.
O=C(COc1cccnc1[N+](=O)[O-])Nc1ccc(Cl)c(S(=O)(=O)N2CCOCC2)c1 was read as CRFBP-R2 block -7, RTF Ca sens act -1, CRFBP-R2 agonist 3 and RTF Ca sens inh 10.
Screening CCOC(=O)C(=CNCC(=O)O)C(=O)OCC returned CRFBP-R2 block 11, RTF Ca sens act 4, CRFBP-R2 agonist 0 and RTF Ca sens inh 0.
For COc1cc(/C=C(\C#N)c2nc3ccccc3o2)ccc1O the results were CRFBP-R2 block -97, RTF Ca sens act 50*, CRFBP-R2 agonist 155* and RTF Ca sens inh -78.
Screening O=C(NC1(C(F)(F)F)C(=O)Nc2c1c(=O)[nH]c(=O)n2Cc1ccccc1)c1ccc(Cl)cc1 (stereo not given) returned CRFBP-R2 block 62*, RTF Ca sens act 5, CRFBP-R2 agonist 0 and RTF Ca sens inh -5.
For Cc1cccc(C)c1NC(=O)C1CCN(S(C)(=O)=O)CC1 the results were CRFBP-R2 block 16, RTF Ca sens act 5, CRFBP-R2 agonist -2 and RTF Ca sens inh -1.
Screening CC(C)(CNC(=O)c1ccccc1F)CNC(=O)c1ccccc1F returned CRFBP-R2 block -4, RTF Ca sens act 1, CRFBP-R2 agonist 0 and RTF Ca sens inh -5.
`Cc1ccccc1-c1n[nH]c(=S)n1/N=C/c1c(C)nn(-c2ccccc2)c1C` gave CRFBP-R2 block 71*, RTF Ca sens act -1, CRFBP-R2 agonist -1 and RTF Ca sens inh 7.
For Cc1c(N)c(C(C)(C)C)cc(C(C)(C)C)c1[N+](=O)[O-] the results were CRFBP-R2 block -21, RTF Ca sens act 0, CRFBP-R2 agonist -2 and RTF Ca sens inh -13.
`O=C(CSc1nnc(-c2ccc(F)cc2)n1-c1ccccc1)NCCN1C(=O)CSC1=O` gave CRFBP-R2 block -5, RTF Ca sens act 5, CRFBP-R2 agonist -2 and RTF Ca sens inh -6.
For CCOc1ccc(C(=O)NCc2ccc3c(c2)OCO3)cc1OCC the results were CRFBP-R2 block 11, RTF Ca sens act -6, CRFBP-R2 agonist 1 and RTF Ca sens inh 4.
`COc1ccc(-n2cc(C(=O)O)c(=O)cc2C)cc1` gave CRFBP-R2 block -9, RTF Ca sens act 0, CRFBP-R2 agonist 0 and RTF Ca sens inh -6.
`CC(C)(C)SCCNC(=O)/C=C/c1cccc([N+](=O)[O-])c1` gave CRFBP-R2 block 36, RTF Ca sens act 3, CRFBP-R2 agonist 0 and RTF Ca sens inh 7.
For COc1ccc2[nH]cc(C(=O)CN3CCN(C4CCCCC4)CC3)c2c1 the results were CRFBP-R2 block 13, RTF Ca sens act -2, CRFBP-R2 agonist -1 and RTF Ca sens inh 0.
Cc1ccc(-n2cccn2)c(CN2CCCC(C(=O)c3ccc4c(c3)OCO4)C2)c1 (stereo not given) was read as CRFBP-R2 block 8, RTF Ca sens act 1, CRFBP-R2 agonist -1 and RTF Ca sens inh -8.
